Laboratory results reported in PubChem BioAssay AID651871 (Sanford-Burnham Center for Chemical Genomics, 2012).

The molecules below were run on HL-1 (assay: cardiomyocyte survival under oxidative or metabolic stress – cell-based, panel, H9c2 and HL-1, ATP luminescence, set 2, SAR follow-up (AID 651871;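 also: cells exposed to stressor for 2 h before ATP readout; reference of the scale not given here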)). Conditions: H9c2/HL-1 cardiomyocytes, 2-deoxyglucose stress, with 2-deoxyglucose, run 15, at 79 µM (top of the series).

Row | Structure (SMILES) | activity (protection/inhibition) [%]
1 | CCOC(=O)c1cccc(NC(=O)CNC(=O)c2cc(-c3cc(OC)c(OC)c(OC)c3)nc3ccccc23)c1 | 87.5
2 | COc1ccc2c(c1OC)C(=O)N1c3ccccc3C(=O)N(Cc3cccc(Cl)c3Cl)C21 (stereo not drawn) | -12.5
3 | COc1ccc2nc(-c3cc(OC)c(OC)c(OC)c3)cc(C(=O)NCC(=O)Nc3ccc(C(C)=O)cc3)c2c1 | 56
